# TRPM1 prom inh = inhibitors of MITF-driven TRPM1 promoter in melanoma cells | inhibition, % at 12.5 µM | AID 488899 | 330,000 compounds, 0.83% hits | SK-MEL-5 TRPM1 promoter luciferase, 24 h;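 active = mean inhibition across replicates of 60% or more, whatever share of single replicates reaches that level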
# LMP1 NFkB inh = Epstein-Barr LMP1 NF-kappaB reporter inhibition; LMP1-induced NF-kappaB luciferase reporter cells, luminescence; inhibition, % at 12.5 µM; 350,000 compounds, 0.69% hits; in the data active = inhibition above about 41%;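 also: 0% = neutral control wells and 100% = reference inhibitor control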
# Jurkat NFkB inh = lowers PMA/ionomycin-induced NF-kB signal in Jurkat cells; PMA/ionomycin-induced NF-kB luciferase reporter, luminescence; AID 435003; 330,000 compounds, 0.53% hits; inhibition, % at 4 µM; in the data active = inhibition above about 50%
# Shn3 inh set2 = inhibitors of Schnurri-3 3'UTR reporter in osteoblasts. 360,000 compounds, 0.52% hits. Clone20 osteoblast Shn3 3'UTR firefly luciferase, 24 h. inhibition, % at 12.5 µM;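 active = mean inhibition of at least 75% with every replicate also reaching 75%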;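 also: 0% = median of neutral control wells and 100% = pilot-screen positive control compound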
# 697 NFkB inh = lowers PMA/ionomycin-induced NF-kB signal in 697 B cells. 697 B-cell NF-kB luciferase reporter, 16 h. inhibition, % at 4 µM. 330,000 compounds, 0.33% hits; in the data active = inhibition above about 35%
# Gli-Sufu antag = blocks Gli-Sufu signaling in a luciferase reporter. 340,000 compounds, 0.74% hits. inhibition, % at 5 µM. Sufu-KO-LIGHT fibroblasts, Gli luciferase reporter luminescence;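 active = inhibition above about 55%, limit read from the data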;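 also: 0% = DMSO-treated cells and 100% = wells with medium but no cells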
# Numbers without * were called inactive; ? = inconclusive; . = no result given. Rows were chosen to be rich in hits. Some 2.3% of all compounds tested hit in one or more screens of this group.
SMILES,TRPM1 prom inh,LMP1 NFkB inh,Jurkat NFkB inh,Shn3 inh set2,697 NFkB inh,Gli-Sufu antag
N#Cc1cc(C(=O)c2cc(F)ccc2O)cn(Cc2ccccc2)c1=O,10,6,3,2,-6,7
Cc1ccc(CNC(=O)c2cc(-c3ccccc3C)nn2CC2CC(c3cccnc3)=NO2)cc1 (configuration not stated),-15,-8,-5,92*,-13,4
CC(C)C(NS(=O)(=O)c1cccc2nsnc12)C(=O)Nc1nccs1 (configuration not stated),-10,0,4,4,4,-2
O=C(CCNS(=O)(=O)c1ccccc1F)NC1CCCCCC1,-9,4,6,3,18,-2
CCOC(=O)c1cc(-c2ccccc2)nn1Cc1cc(C)no1,-86,-16,2,-40,-37,12
Cc1ccccc1C(=O)N1CCN(c2ccc(NC(=O)CSc3ccc(Cl)cc3)cc2)CC1,50,58*,2,83,-62,-3
CSc1cccc2sc(NC(=O)C3=COCCO3)nc12,-78,-9,-24,-42,3,-16
C[C@@H]1CN([C@@H](C)CO)C(=O)c2cc(NC(=O)Nc3ccccc3)ccc2O[C@H]1CN(C)C(=O)Nc1cccc2ccccc12,12,58*,3,11,4,-13
COc1cccc2c1C(=O)c1c(O)c3c(c(O)c1C2=O)CC(O)(C(C)=O)CC3OC1CC(N(C)C)C(O)C(C)O1 (configuration not stated),79*,93*,.,94*,.,69*
c1ccc(Cn2c(-c3ccco3)nc3nc4ccccc4nc32)cc1,-88,-46,-36,-58,-35,-59
CC(NC(=O)CCc1c[nH]c2ccccc12)c1ccccc1 (configuration not stated),0,3,-10,-8,-46,-5
Cc1ccc2c(C)nc(Nc3nc(CSc4nc5ccccc5[nH]4)cc(=O)[nH]3)nc2c1,80*,-2,37,74,-28,23
O=C(CN(C(=O)CCC(=O)Nc1ccccn1)c1cccc(F)c1)NCc1ccc(F)cc1,8,1,-2,26,10,-24
CCS(=O)(=O)c1c([N+](=O)[O-])ncn1C,8,-4,-15,-15,-22,-7
COc1ccccc1NC(=O)C(C)OC(=O)/C=C/c1ccc2ccccc2n1 (configuration not stated),-48,-22,18,-58,11,-24
COc1ccc(OCC(=O)Nc2ccc(S(=O)(=O)N3CCCC3)cc2)cc1,-6,-4,5,-6,6,3
COc1cc2c(cc1OC)C(SC)=NC1(CCCC1)C2,87*,3,1,15,-21,0
O=C(O)c1cc(=O)c2c(OCC(O)COc3cccc4oc(C(=O)O)cc(=O)c34)cccc2o1,6,76*,.,-20,.,3
CC(CP(=O)(O)O)NC(=O)Cc1ccccc1 (configuration not stated),2,-6,-4,5,-3,-5
COc1ccccc1-c1cc(C(F)(F)F)nc(S(=O)(=O)CCCC(=O)N2CCOCC2)n1,80*,-19,28,83,-244,-4
Cc1cc(=O)[nH]c(N=N/C(=N/Nc2ccccc2C)c2ccccc2)n1,41,50*,23,20,-33,-35
N#Cc1c(C#N)c(SSc2c(C#N)c(C#N)c(N)n2-c2ccccc2)n(-c2ccccc2)c1N,93*,-1,.,89*,.,5
Clc1ccccc1C1=Nn2c(nnc2-c2ccncc2)SC1,-18,56*,.,0,.,-8
O=C(/C=C/c1ccco1)Nc1cc(Cl)ccc1C(=O)O,-11,-5,3,-9,5,3
C[C@H](O)[C@@H]1C(=O)N2CCc3ccc(-c4ccccc4)cc3[C@@H]2C[C@@H]1N(C)C(=O)c1cccnc1,.,7,.,-8,.,.
SMILES,TRPM1 prom inh,LMP1 NFkB inh,Jurkat NFkB inh,Shn3 inh set2,697 NFkB inh,Gli-Sufu antag
Oc1ccc(N=Nc2ccc3c(c2)OCCO3)c2ncccc12,73*,-6,27,95*,-153,40
COc1cc(/C=C2\SC(=S)N(CCC(=O)Nc3ccc(O)cc3)C2=O)cc(OC)c1OC,18,9,-1,11,-19,-3
COc1ccc(NS(=O)(=O)c2cccc(C(=O)N/N=C/c3cn(-c4ccccc4)nc3-c3ccc(OC)cc3)c2)cc1,-35,-23,-36,-48,-23,-42
O=C(c1ccc(S(=O)(=O)c2ccc(F)cc2)c([N+](=O)[O-])c1)N1CCCCCC1,48,19,20,92*,-6,48
O=C(c1ccc(N2C(=O)c3ccccc3C2=O)cc1)N1CCCCC1,-2,-18,-4,0,-2,8
CCc1cc(C(=O)Nc2ncccc2O)sc1C,-4,47*,-54,-15,-163,-66
COc1ccc(OC)c(-c2nnc3n2N=C(c2ccc(OC)c(OC4CCOC4)c2)CS3)c1 (configuration not stated),71*,26,19,12,8,38
CCN1/C(=C\c2ccc3cc(C)ccc3[n+]2CC)Sc2cc(C)c(C)cc21,73*,29,.,89*,.,88*
CCOc1ccc2oc(C(=O)NNC(=O)c3ccccc3O)c(C)c2c1,-5,1,-2,-26,-7,-10
CC(C)c1ccc(-c2csc3ncnc(N4CCN(C)CC4)c23)cc1,-3,49*,1,49,-21,7
Cc1ccc(NC(=O)CC2=NC(=O)C(CC(=O)Nc3ccccc3F)S2)cc1 (configuration not stated),-18,-36,-27,.,-26,-10
O=C1C=C(N2CCOCC2)c2ccccc2C1=O,85*,12,29,97*,19,13
CN(C)CCCNC(=O)/C(=C/c1ccc(-c2ccc([N+](=O)[O-])cc2)o1)NC(=O)c1ccccc1,-9,5,26,-7,6,5
O=[N+]([O-])c1ccc(NNS(=O)(=O)c2cc(Cl)ccc2Cl)nc1,-1,-12,-6,-5,2,10
CCOC(=O)c1ccc(NC(=O)c2nc[nH]c2C(=O)NCCNC(=O)c2[nH]cnc2C(=O)Nc2ccc(C(=O)OCC)cc2)cc1,100*,4,-7,88*,13,13
O=C(CN1C(=O)c2ccccc2S1(=O)=O)Nc1ncc(Cl)cc1Cl,38,41*,14,39,25,48
Cc1ccc(C(=O)NCCc2ccccc2)cc1,38,57*,-36,21,-92,13
COc1cccc(CNCCc2c[nH]c3ccccc23)c1OCc1ccccc1,94*,-5,11,?,-20,17
CC(C)CNC(=O)C1(C)CCCCCN1C(=O)c1cc(C#N)cs1 (configuration not stated),.,.,.,2,.,.
C=CCn1c(CCNC(=O)c2cccs2)nnc1SCC(=O)c1ccc(Cl)cc1,-1,-8,-3,15,18,3
O=[N+]([O-])c1ccc(Sc2nc3ccccc3o2)c([N+](=O)[O-])c1,87*,15,45,98*,-40,4
CCc1nc(Nc2ccc(OC)c(OC)c2)c2nnn(Cc3ccccc3Cl)c2n1,71*,27,20,85,-28,22
CC(Cc1cccs1)NC(=O)Nc1ccc(F)cc1 (configuration not stated),-16,-15,-35,89*,-28,6
Cc1nc2ccc(N)cc2c(=O)n1Cc1ccc(Cl)cc1,-15,-4,-27,-22,-22,-28
